We go through 39 compounds from PubChem BioAssay (EPA / NIEHS).

Values joined by “and” are separate entries in the source; they are usually repeats but may differ in a detail not shown here. Equal entries are not always repeated. A structure can be active in one record and inactive in another. Active and inactive are the calls of the source. The calls were made as follows: active = hit-call score of the fitted dose curve at least 0.9, where 1 is the maximum; inactive = score below 0.9.

One assay is described as follows: ATG_NRF2_ARE_CIS: Attagene CIS-FACTORIAL HepG2 Assay for human Nuclear Factor Erythroid 2 Related Factor 2 (NFR2) response to Antioxidant Response Elements (ARE) (AID 2282992).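 As to AC50: reporter mRNA level measured by RT-PCR and capillary electrophoresis fluorescence.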 The note with it: HepG2 Attagene ARE/NRF2 reporter, transcription factor activity; actives raise or lower the signal. Put shortly: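 Fluorescence intensity of reporter-specific cDNA fragments, separated by capillary electrophoresis, reflects mRNA induction in transfected HepG2 cells at 24 h. Activity is fitted bidirectionally, DMSO serving as baseline.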
`C[C@]12CC[C@H](O)CC1=CC[C@@H]1[C@@H]2CC[C@]2(C)C(=O)CC[C@@H]12`: the compound was classed as inactive.
Still for that read-out and setting: the same measure for `CC(=O)OC(c1ccccc1)C(Cl)(Cl)Cl` (centres undefined): “inactive”; for `C=C(C)C#N`: “inactive”.
For the compound `ClC1=C(Cl)[C@]2(Cl)[C@H]3[C@H]([C@H]4C=C[C@H]3C4)[C@@]1(Cl)C2(Cl)Cl`, the outcome was inactive.
In the case of `COc1cccc(C=O)c1`, the result was inactive.
What is called AC50 is the concentration giving half of the maximal activity seen. As for `O=C(O)Cc1ccccc1`, the AC50 was 25.9 µM (active).
On to `CCOP(=S)(OCC)Oc1ccc(S(C)=O)cc1` (centres undefined), for which the compound was classed as inactive.
Still for that read-out and setting: next, `CCC1(c2ccc(N)cc2)CCC(=O)NC1=O` (centres undefined): “inactive”.
With `CCCCCCCCC(=O)NCc1ccc(O)c(OC)c1`, the AC50 was 38.3 µM (active).
For `CC(C)(c1ccc(OCC2CO2)cc1)c1ccc(OCC2CO2)cc1` (centres undefined), the half-maximal activity concentration (AC50) is 8.41 µM (active).
For the compound `CN(C)P(=O)(N(C)C)N(C)C`, the result was inactive.
Take `COc1ccc(C=O)cc1OC`: the outcome was inactive.
Same read-out and setting: next, `CCc1ccccc1N`: “inactive”; `ClC1(Cl)C2(Cl)C3(Cl)C4(Cl)C(Cl)(Cl)C5(Cl)C3(Cl)C1(Cl)C5(Cl)C24Cl` (centres undefined): “inactive”.
Take `Nc1cccc2ccccc12`: the concentration at half-maximal activity (AC50) was 77.9 µM (active).
With `O=CC=O`, the outcome was inactive.
As for `CC(=O)C(Cl)C(=O)N(C)C` (centres undefined), the AC50 was 25.9 µM (active).
The same measure, in the same setting: the same measure for `ClC(Cl)=C(Cl)C(Cl)=C(Cl)Cl`: 66 µM (active); for `Cl/C=C\C[N+]12CN3CN(CN(C3)C1)C2`: 160 µM (active).
The same measure, in the same setting: next, `O=C(Cc1ccccc1)c1ccccc1`: 19.8 µM (active).
Turning to `CCCCOCCOC(C)=O`, the result was inactive.
Same read-out and setting: next, `CCC(=O)C(CC(C)N(C)C)(c1ccccc1)c1ccccc1` (centres undefined): “inactive”; `C=CCc1ccc(OC)cc1`: “inactive”.
On to `Fc1ccc(C2(Cn3cncn3)OC2c2ccccc2Cl)cc1` (centres undefined), for which the half-maximal activity concentration (AC50) was 44.7 µM (active).
Regarding `CCOC(=O)CP(=O)(OCC)OCC`, the call was inactive.
Turning to `COC(=O)Cc1ccccc1`, the compound was called inactive.
In the case of `Oc1cccc2cccnc12`, the AC50 was 15.3 µM (active) and 1.64 µM (active).
For the compound `O=S(=O)(c1ccc(Cl)cc1)c1ccc(Cl)cc1`, the concentration at half-maximal activity (AC50) was 10 µM (active).
Consider `CC1(C)Cc2cccc(O)c2O1`, for which the result was inactive.
The same measure, in the same setting: the same measure for `NC(=S)Nc1ccccc1`: “inactive”.
For `CC1(C)CCC(Cc2ccc(Cl)cc2)C1(O)Cn1cncn1` (centres undefined), the AC50 is 33.4 µM (active).
On to `ClC1=C(Cl)[C@]2(Cl)[C@@H]3[C@@H](Cl)[C@@H](Cl)C[C@@H]3[C@@]1(Cl)C2(Cl)Cl`, for which the compound was called inactive.
Regarding `Nc1ccc(-c2ccc(N)c(Cl)c2)cc1Cl`, the half-maximal activity concentration (AC50) was 2.66 µM (active).
On to `C1CCC(NC2CCCCC2)CC1`, for which the compound was classed as inactive.
As to `COP(=S)(OC)Oc1ccc(Sc2ccc(OP(=S)(OC)OC)cc2)cc1`, the AC50 was 3.58 µM (active).
Take `ClCC(Cl)CCl`: the result was inactive.
Take `Cc1ccc(N)cc1Cl`: the compound was called inactive.
Consider `CC(=O)C=C(C)C`, for which the call was inactive.
The same measure, in the same setting: the same measure for `CCOP(OCC)OCC`: “inactive”.

The nature of another assay: ATG_Oct_MLP_CIS: Attagene CIS-FACTORIAL HepG2 Assay for human Octamer-Binding Transcription Factor (Oct) (AID 2282993). Particulars: HepG2 Attagene cis-factorial Oct reporter, mRNA; actives raise or lower the signal. Put shortly: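 Multiplexed cis-reporter assay in human liver HepG2 cells, 24 h incubation. Reporter RNA amplified and labelled, then resolved by capillary electrophoresis; DMSO serves as negative control and baseline.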
Regarding `C[C@]12CC[C@H](O)CC1=CC[C@@H]1[C@@H]2CC[C@]2(C)C(=O)CC[C@@H]12`, the compound was called inactive.
The same measure, in the same setting: the same measure for `CC(=O)OC(c1ccccc1)C(Cl)(Cl)Cl` (centres undefined): “inactive”; for `C=C(C)C#N`: “inactive”.
Still for that read-out and setting: next, `ClC1=C(Cl)[C@]2(Cl)[C@H]3[C@H]([C@H]4C=C[C@H]3C4)[C@@]1(Cl)C2(Cl)Cl`: “inactive”; `COc1cccc(C=O)c1`: “inactive”.
Same read-out and setting: the same measure for `O=C(O)Cc1ccccc1`: “inactive”; for `CCOP(=S)(OCC)Oc1ccc(S(C)=O)cc1` (centres undefined): “inactive”.
Regarding `CCC1(c2ccc(N)cc2)CCC(=O)NC1=O` (centres undefined), the outcome was inactive.
In the case of `CCCCCCCCC(=O)NCc1ccc(O)c(OC)c1`, the compound was classed as inactive.
Consider `CC(C)(c1ccc(OCC2CO2)cc1)c1ccc(OCC2CO2)cc1` (centres undefined), for which the concentration at half-maximal activity (AC50) was 24.9 µM (active).
On to `CN(C)P(=O)(N(C)C)N(C)C`, for which the compound was classed as inactive.
On the same count and under the same terms, the same measure for `COc1ccc(C=O)cc1OC`: “inactive”; for `CCc1ccccc1N`: “inactive”; for `ClC1(Cl)C2(Cl)C3(Cl)C4(Cl)C(Cl)(Cl)C5(Cl)C3(Cl)C1(Cl)C5(Cl)C24Cl` (centres undefined): “inactive”.
Still for that read-out and setting: next, `Nc1cccc2ccccc12`: “inactive”; `O=CC=O`: “inactive”; `CC(=O)C(Cl)C(=O)N(C)C` (centres undefined): “inactive”.
As for `ClC(Cl)=C(Cl)C(Cl)=C(Cl)Cl`, the AC50 is 149 µM (active).
Consider `Cl/C=C\C[N+]12CN3CN(CN(C3)C1)C2`, for which the outcome was inactive.
On the same count and under the same terms, next, `O=C(Cc1ccccc1)c1ccccc1`: “inactive”; `CCCCOCCOC(C)=O`: “inactive”.
Same read-out and setting: next, `CCC(=O)C(CC(C)N(C)C)(c1ccccc1)c1ccccc1` (centres undefined): “inactive”; `C=CCc1ccc(OC)cc1`: “inactive”.
Turning to `Fc1ccc(C2(Cn3cncn3)OC2c2ccccc2Cl)cc1` (centres undefined), the compound was classed as inactive.
Still for that read-out and setting: the same measure for `CCOC(=O)CP(=O)(OCC)OCC`: “inactive”.
On the same count and under the same terms, the same measure for `COC(=O)Cc1ccccc1`: “inactive”.
In the case of `Oc1cccc2cccnc12`, the half-maximal activity concentration (AC50) was 167 µM (active) and the outcome was inactive.
As for `O=S(=O)(c1ccc(Cl)cc1)c1ccc(Cl)cc1`, the result was inactive.
For `CC1(C)Cc2cccc(O)c2O1`, the compound was called inactive.
Turning to `NC(=S)Nc1ccccc1`, the compound was called inactive.
On the same count and under the same terms, next, `CC1(C)CCC(Cc2ccc(Cl)cc2)C1(O)Cn1cncn1` (centres undefined): “inactive”; `ClC1=C(Cl)[C@]2(Cl)[C@@H]3[C@@H](Cl)[C@@H](Cl)C[C@@H]3[C@@]1(Cl)C2(Cl)Cl`: “inactive”.
`Nc1ccc(-c2ccc(N)c(Cl)c2)cc1Cl`: the AC50 is 5.49 µM (active).
For the compound `C1CCC(NC2CCCCC2)CC1`, the outcome was inactive.
Same read-out and setting: the same measure for `COP(=S)(OC)Oc1ccc(Sc2ccc(OP(=S)(OC)OC)cc2)cc1`: “inactive”; for `ClCC(Cl)CCl`: “inactive”.
Same read-out and setting: the same measure for `Cc1ccc(N)cc1Cl`: “inactive”; for `CC(=O)C=C(C)C`: “inactive”.
As to `CCOP(OCC)OCC`, the call was inactive.
